In PubChem BioAssay (NCATS):
Records with an inconclusive call do not appear. Calls of active or inactive are those of the source. Unless noted, the call rests on the fitted dose curve; in most records, active means well fitted curve in the direction sought with a large enough effect; inconclusive means small, poorly fitted or top-dose-only effect, or another doubt; inactive means no such curve, though single readings can be large; an effect the other way counts as inactive or inconclusive.

Assays:
[1] = biological target: T1, Hexokinase-4 (Homo sapiens) + Glucokinase regulatory protein (Homo sapiens) (UniProt P35557+Q14397); assay: qHTS assay for inhibitors of recombinant human GCK-GKRP interaction: Diaphorase-coupled assay (AID 743205)
T1 sequence (P35557 whole entry, looked up): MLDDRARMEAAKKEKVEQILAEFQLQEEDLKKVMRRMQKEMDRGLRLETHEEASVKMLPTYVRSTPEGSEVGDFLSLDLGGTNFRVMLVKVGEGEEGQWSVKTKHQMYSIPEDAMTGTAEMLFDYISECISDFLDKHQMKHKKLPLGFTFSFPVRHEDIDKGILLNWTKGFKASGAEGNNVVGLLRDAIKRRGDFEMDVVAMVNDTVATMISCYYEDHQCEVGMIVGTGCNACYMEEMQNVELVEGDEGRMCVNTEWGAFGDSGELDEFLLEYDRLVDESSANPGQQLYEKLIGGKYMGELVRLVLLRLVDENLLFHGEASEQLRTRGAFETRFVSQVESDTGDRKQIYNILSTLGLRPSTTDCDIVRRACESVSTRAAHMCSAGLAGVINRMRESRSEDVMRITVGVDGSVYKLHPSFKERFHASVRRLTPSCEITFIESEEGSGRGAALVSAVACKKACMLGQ
T1 sequence (Q14397 whole entry, looked up): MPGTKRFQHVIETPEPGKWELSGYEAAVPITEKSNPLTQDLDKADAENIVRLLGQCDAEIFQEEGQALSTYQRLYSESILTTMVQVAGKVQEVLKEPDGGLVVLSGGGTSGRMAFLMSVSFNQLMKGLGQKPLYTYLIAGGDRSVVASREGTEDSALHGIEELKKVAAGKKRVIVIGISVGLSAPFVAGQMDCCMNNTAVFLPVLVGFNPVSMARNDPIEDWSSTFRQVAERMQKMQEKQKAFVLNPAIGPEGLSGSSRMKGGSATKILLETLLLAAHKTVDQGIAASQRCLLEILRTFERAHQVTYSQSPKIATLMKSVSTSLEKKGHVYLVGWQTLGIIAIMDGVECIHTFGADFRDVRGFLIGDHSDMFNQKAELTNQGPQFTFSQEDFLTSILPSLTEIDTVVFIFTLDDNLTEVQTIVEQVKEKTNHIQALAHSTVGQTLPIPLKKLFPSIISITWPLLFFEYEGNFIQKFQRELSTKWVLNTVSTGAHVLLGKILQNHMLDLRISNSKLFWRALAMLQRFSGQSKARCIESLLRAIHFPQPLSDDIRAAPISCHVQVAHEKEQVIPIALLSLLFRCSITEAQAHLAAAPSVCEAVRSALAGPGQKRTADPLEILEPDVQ
Outline: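 Resorufin fluorescence (525/590 nm), read each minute over 30 min, reports GCK activity coupled via G6PDH and diaphorase. Reaction: 10 nM GST-GCK, 10 nM FLAG-GKRP, 5 mM glucose, 0.4 mM ATP, 0.15 mM NADP+, 0.1 mM resazurin.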

[2] = biological target: T1, Hexokinase-4 (Homo sapiens) + Glucokinase regulatory protein (Homo sapiens); assay: qHTS assay for inhibitors of recombinant human GCK-GKRP interaction: ADP-Glo assay (AID 743206);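 further: plate controls were DMSO plus enzyme for no effect and no enzyme for full effect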
Outline: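 Pin-transferred compounds meet a 15 nM GST-GCK/15 nM FLAG-GKRP/2 uM S6P mix (dispense concentrations). ATP is then added to 0.4 mM final with 5 mM glucose, and the reaction runs 60 min at room temperature. ADP is quantified luminescently.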

[3] = biological target: T1, Hexokinase-4 (Homo sapiens) + Glucokinase regulatory protein (Homo sapiens); assay: qHTS assay for inhibitors of recombinant human GCK-GKRP interaction: HTRF assay (AID 743207);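 further: 0% = DMSO with GCK present and -100% = DMSO wells lacking GCK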
Outline: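 HTRF read-out (ex 320 nm; 615/665 nm emission) after 60 min RT equilibration of 5 nM GST-GCK, 5 nM FLAG-GKRP, 2 uM S6P, compound and anti-FLAG/anti-GST detection antibodies; signal normalized between DMSO wells with and without GCK.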

[4] = qHTS assay for measurement of the activity of small molecule inhibitors on Zika virus induced Caspase-3 activity in human iPSC derived neural progenitor cells (hNPCs) (AID 1224857); further: % of control where 0% means no effect; nearly all actives have a fitted effect of over 65% in size
Outline: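 Quantitative HTS format: human iPSC neural progenitors, 1 h compound pretreatment, ZIKV 2 FFU/cell for 6 h at 37 C. Percent inhibition derived from luminescent caspase-3/7 signal between uninfected and infected controls.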

[5] = qHTS assay for measurement of the activity of small molecule inhibitors on Zika virus induced Caspase-3 activity in human astrocytoma cells (AID 1224859);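 further: plate controls were ZIKV-infected untreated cells for no effect and uninfected cells for full effect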
Outline: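 Readout is luminescence from Caspase-Glo 3/7 added after a 6 h ZIKV infection (2 FFU/cell) of compound-pretreated (1 h) SNB-19 cells; data expressed as % inhibition versus uninfected and infected wells.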

[6] = Natriuretic polypeptide receptor (hNpr1) antagonism - Pilot counterscreen GloSensor control cell line (AID 1347045; calls by dose curve; further: potency means the concentration at half of the fitted maximal effect; on activity change, negative = inhibition: series mostly up to about 38 µM; on the % scale 0 is the no-effect control and ±100 the full control effect)
Outline: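 Control counterscreen: luciferase cGMP-biosensor HEK293 cells (no Npr1) received compound for 30 min at room temperature after GloSensor substrate loading. Luminescence was measured before and 20 min after soluble guanylyl cyclase activation by 50 uM nitroprusside.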

[7] = biological target: Atrial natriuretic peptide receptor 1 (Homo sapiens) (UniProt P16066); assay: Natriuretic polypeptide receptor (hNpr1) antagonism - Pilot screen (AID 1347049; calls by dose curve;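 further: agonist-evoked cGMP luminescence read 20 min after hNppA addition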; further: potency means the concentration at half of the fitted maximal effect; on activity change, negative = inhibition: series mostly up to about 58 µM; on the % scale 0 is the no-effect control and ±100 the full control effect)
Chain of Atrial natriuretic peptide receptor 1 (Homo sapiens) (P16066 whole entry, looked up): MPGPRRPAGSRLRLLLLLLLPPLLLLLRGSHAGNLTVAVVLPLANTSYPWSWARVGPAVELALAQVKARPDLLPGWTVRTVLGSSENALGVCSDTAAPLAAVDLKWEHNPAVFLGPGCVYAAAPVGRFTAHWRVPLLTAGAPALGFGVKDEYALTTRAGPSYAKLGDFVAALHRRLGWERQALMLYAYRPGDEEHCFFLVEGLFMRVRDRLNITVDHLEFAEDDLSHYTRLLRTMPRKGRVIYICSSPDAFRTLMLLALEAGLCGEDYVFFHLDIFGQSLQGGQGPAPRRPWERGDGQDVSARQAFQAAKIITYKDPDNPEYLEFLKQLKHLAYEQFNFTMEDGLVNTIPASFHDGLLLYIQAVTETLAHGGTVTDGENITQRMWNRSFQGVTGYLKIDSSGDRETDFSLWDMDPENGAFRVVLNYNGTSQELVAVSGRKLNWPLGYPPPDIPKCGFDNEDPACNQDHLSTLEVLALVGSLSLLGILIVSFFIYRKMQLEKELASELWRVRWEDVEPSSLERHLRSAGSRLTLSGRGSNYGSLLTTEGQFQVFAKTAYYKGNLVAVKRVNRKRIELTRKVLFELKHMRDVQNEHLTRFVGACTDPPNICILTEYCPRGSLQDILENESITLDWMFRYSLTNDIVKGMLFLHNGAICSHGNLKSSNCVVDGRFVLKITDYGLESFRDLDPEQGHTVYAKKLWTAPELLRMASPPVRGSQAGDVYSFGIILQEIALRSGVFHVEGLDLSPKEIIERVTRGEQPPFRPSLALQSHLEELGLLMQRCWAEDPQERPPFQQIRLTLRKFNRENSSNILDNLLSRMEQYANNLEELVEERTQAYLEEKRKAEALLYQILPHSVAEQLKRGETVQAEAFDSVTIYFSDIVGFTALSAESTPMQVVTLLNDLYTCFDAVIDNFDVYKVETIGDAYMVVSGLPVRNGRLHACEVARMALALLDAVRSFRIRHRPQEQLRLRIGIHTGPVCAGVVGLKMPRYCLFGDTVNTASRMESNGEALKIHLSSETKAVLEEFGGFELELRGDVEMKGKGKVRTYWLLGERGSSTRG
Outline: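 cGMP-sensor HEK293/hNpr1 cells, 1500/well, plated overnight at 37C. 2% GloSensor reagent, 2 h RT. Compound (23 nL pin transfer) 30 min RT, baseline luminescence pre-read. 0.1 nM hNppA, 20 min RT, post-read.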

[8] = biological target: Atrial natriuretic peptide receptor 2 (Homo sapiens) (UniProt P20594); assay: Natriuretic polypeptide receptor (hNpr2) antagonism - Pilot subtype selectivity assay (AID 1347050; calls by dose curve; further: potency means the concentration at half of the fitted maximal effect; on activity change, negative = inhibition: on the % scale 0 is the no-effect control and ±100 the full control effect)
Chain of Atrial natriuretic peptide receptor 2 (Homo sapiens) (P20594 whole entry, looked up): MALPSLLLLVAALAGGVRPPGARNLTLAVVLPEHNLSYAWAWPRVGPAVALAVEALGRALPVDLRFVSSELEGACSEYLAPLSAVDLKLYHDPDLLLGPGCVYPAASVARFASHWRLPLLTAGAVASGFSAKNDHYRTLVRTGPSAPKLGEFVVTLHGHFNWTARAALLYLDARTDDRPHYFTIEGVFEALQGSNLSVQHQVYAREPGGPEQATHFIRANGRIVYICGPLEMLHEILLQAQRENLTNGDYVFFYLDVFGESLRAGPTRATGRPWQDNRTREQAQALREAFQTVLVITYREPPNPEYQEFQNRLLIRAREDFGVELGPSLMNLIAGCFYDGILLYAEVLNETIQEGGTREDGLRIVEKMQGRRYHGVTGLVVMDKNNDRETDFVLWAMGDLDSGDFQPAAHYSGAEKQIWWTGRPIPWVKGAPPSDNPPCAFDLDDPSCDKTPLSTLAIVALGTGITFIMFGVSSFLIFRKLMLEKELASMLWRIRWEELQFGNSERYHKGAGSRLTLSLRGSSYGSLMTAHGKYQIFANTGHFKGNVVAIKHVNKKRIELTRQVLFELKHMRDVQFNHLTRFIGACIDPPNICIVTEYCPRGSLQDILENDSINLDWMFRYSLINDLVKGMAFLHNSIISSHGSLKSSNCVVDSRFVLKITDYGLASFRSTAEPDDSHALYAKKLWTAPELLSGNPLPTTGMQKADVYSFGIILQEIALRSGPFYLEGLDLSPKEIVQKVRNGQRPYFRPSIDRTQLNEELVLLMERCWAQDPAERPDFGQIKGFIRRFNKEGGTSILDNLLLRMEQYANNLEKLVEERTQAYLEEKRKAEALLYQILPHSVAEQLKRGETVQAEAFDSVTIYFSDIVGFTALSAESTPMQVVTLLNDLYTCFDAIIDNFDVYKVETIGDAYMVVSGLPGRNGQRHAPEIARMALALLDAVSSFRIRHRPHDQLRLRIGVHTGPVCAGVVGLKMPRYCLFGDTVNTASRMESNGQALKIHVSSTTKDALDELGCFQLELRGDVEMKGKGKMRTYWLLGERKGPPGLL
Outline: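 Luminescence from a genetically encoded cGMP luciferase biosensor in hNpr2-expressing HEK293 cells is read before and 20 min after adding 1 nM hNppC. Test compounds, in interplate 1:5 titrations, are added 30-50 min ahead of the agonist.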

[9] = qHTS Assay for Identifying Gametocytocidal Compounds (AID 743244);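 further: on the % scale 0 is the no-effect control and ±100 the full control effect; actives lower the fluorescent signal which means gametocytes are killed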; conditions: P. falciparum 3D7 stage III-V gametocytes, alamarBlue, 72 h; max response: hits give low values
Outline: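 A resazurin-based viability read-out was applied to mature P. falciparum gametocytes: 72 h compound treatment, then 24 h dye incubation, with falling fluorescence signalling gametocytocidal effect.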

[10] = P-glycoprotein substrates identified in KB-8-5-11 adenocarcinoma cell line, qHTS therapeutic library screen (AID 1346987); further: potency means the concentration at half of the fitted maximal effect; nearly all actives have a fitted effect of over 65% in size
Outline: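 Compounds are pinned in dose-response onto KB-8-5-11 cells (500 cells/well, colchicine-free medium) and left 72 h at 37 degree C. CellTiter-Glo luminescence then yields AC50 values.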

CCCCOC(=O)NS(=O)(=O)c1sc(CC(C)C)cc1-c1ccc(Cn2c(CC)nc3c(C)cc(C)nc32)cc1
inactive: Potency [1] | Potency [2] | Potency [3] | Potency [4] | Potency [5] | Potency [6] | Potency [7] | Potency [8]

O=C1NC(=O)c2cc(Nc3ccccc3)c(Nc3ccccc3)cc21
inactive: Potency [1] | Potency [2] | Potency [3] | max response [9] 5.21% | Potency [4] | Potency [5] | Potency [6] | Potency [7] | Potency [8]

O=C(N[C@@H](Cc1ccccc1)C(=O)CCl)OCc1ccccc1
inactive: Potency [1] | Potency [2] | Potency [3] | Potency [4] | Potency [5]
active: Potency [6] 3290 nM | Potency [7] 10700 nM | Potency [8] 4140 nM

C=CCN1CCc2c(cc(O)c(O)c2Cl)C(c2ccccc2)C1 (stereo not drawn)
inactive: Potency [1] | Potency [2] | Potency [3] | Potency [4] | Potency [5] | Potency [6] | Potency [7] | Potency [8]

COc1ccccc1N1CCN(CCCCNC(=O)c2ccc3ccccc3c2)CC1
inactive: Potency [1] | Potency [2] | Potency [3] | max response [9] 17.6% | Potency [4] | Potency [5] | Potency [6] | Potency [7] | Potency [8]

CCCCCCN(CCCCCC)C(=O)Cc1c(-c2ccc(F)cc2)[nH]c2ccccc12
inactive: Potency [1] | Potency [2] | Potency [3] | max response [9] 19.7% | Potency [4] | Potency [5] | Potency [6] | Potency [7] | Potency [8]

CCCN(CCc1ccccc1)C1CCc2c(O)cccc2C1 (stereo not drawn)
inactive: Potency [1] | Potency [2] | Potency [3] | Potency [4] | Potency [5] | Potency [6] | Potency [7] | Potency [8]

O=c1[nH]c(=O)c2nc3ccccc3nc2[nH]1
inactive: Potency [1] | Potency [2] | Potency [3] | Potency [4] | Potency [5] | Potency [6] | Potency [7] | Potency [8]

NC1CCN(O)C1=O (stereo not drawn)
inactive: Potency [1] | Potency [2] | Potency [3] | max response [9] 19.4% | Potency [4] | Potency [5] | Potency [6] | Potency [7] | Potency [8]

COC(=O)C(N)Cc1ccc(Cl)cc1 (stereo not drawn)
inactive: Potency [1] | Potency [2] | Potency [3] | max response [9] 4.72% | Potency [4] | Potency [5] | Potency [6] | Potency [7] | Potency [8]

CCCCCC[C@@H]([C@@H](C)O)n1cnc2c(N)ncnc21
inactive: Potency [1] | Potency [2] | Potency [3] | max response [9] 12% | Potency [4] | Potency [5] | Potency [6] | Potency [7] | Potency [8]

c1ccc(C2CN3CCSC3=N2)cc1 (stereo not drawn)
inactive: Potency [1] | Potency [2] | Potency [3] | Potency [4] | Potency [5] | Potency [6] | Potency [7] | Potency [8]

CC(C)NC[C@H](O)COc1cccc2ccccc12
inactive: Potency [1] | Potency [2] | Potency [3] | Potency [4] | Potency [5] | Potency [6] | Potency [7] | Potency [8]

CN(C)CCCc1cc(C(=O)Nc2ccc(-c3ccncc3)cc2)ccc1O
inactive: Potency [1] | Potency [2] | Potency [3] | Potency [4] | Potency [5] | Potency [6] | Potency [7] | Potency [8]

CN(C)S(=O)(=O)c1ccc2c(c1)/C(=C/c1cc3c([nH]1)CCCC3)C(=O)N2
active: Potency [10] 6510 nM
inactive: Potency [1] | Potency [2] | Potency [3] | max response [9] -2.03% | Potency [4] | Potency [5]

NCC(O)c1ccc(O)c(O)c1 (stereo not drawn)
inactive: Potency [1] | Potency [2] | Potency [3] | Potency [4] | Potency [5] | Potency [6] | Potency [7] | Potency [8]

CC(C)C[C@H](NC(=O)[C@H](O)[C@H](N)Cc1ccccc1)C(=O)O
inactive: Potency [1] | Potency [2] | Potency [3] | max response [9] 2.38% | Potency [4] | Potency [5] | Potency [6] | Potency [7] | Potency [8]

CCCCCCCCCCCCCCC[C@H](O)[C@H](N)CO
inactive: Potency [1] | Potency [2] | Potency [3] | Potency [4] | Potency [5] | Potency [6] | Potency [7] | Potency [8]

CCSC(=N)N
inactive: Potency [1] | Potency [2] | Potency [3] | max response [9] 12.9% | Potency [4] | Potency [5] | Potency [6] | Potency [7] | Potency [8]

NC(N)=N[C@@H](CCC(=O)O)C(=O)O
inactive: Potency [1] | Potency [2] | Potency [3] | max response [9] -1.42% | Potency [4] | Potency [5] | Potency [6] | Potency [7] | Potency [8]

O=c1onc2cnc3ccccc3n12
active: Potency [6] 261 nM
inactive: Potency [1] | Potency [2] | Potency [3] | Potency [4] | Potency [5] | Potency [7] | Potency [8]

C[C@]12C=CC(=O)C=C1CC[C@@H]1C2=CC[C@]2(C)[C@@H](C(=O)CN3CCN(c4cc(N5CCCC5)nc(N5CCCC5)n4)CC3)CC[C@@H]12
inactive: Potency [1] | Potency [2] | Potency [3] | Potency [4] | Potency [5] | Potency [6] | Potency [7] | Potency [8]

CC[n+]1c(/C=C/C=C2/N(C)c3ccccc3C2(C)C)sc2ccccc21
active: Potency [6] 233 nM | Potency [7] 213 nM | Potency [8] 233 nM
inactive: Potency [1] | Potency [2] | Potency [4] | Potency [5]

C[C@@]1(C2CCCC2)Cc2cc(OCC(=O)O)c(Cl)c(Cl)c2C1=O
inactive: Potency [1] | Potency [2] | Potency [3] | max response [9] 33.9% | Potency [4] | Potency [5] | Potency [6] | Potency [7] | Potency [8]

N[C@H](C(=O)O)[C@H](Cc1ccccc1)C(=O)O
inactive: Potency [1] | Potency [2] | Potency [3] | Potency [4] | Potency [5] | Potency [6] | Potency [7] | activity change, negative = inhibition [8] -2% [at 1.53 µM]
